Most compounds without a hit are left out; they make up all but 6.5% or so of the library.
VACV mCherry inh = inhibitors of vaccinia virus infection (mCherry reporter signal); Vaccinia virus mCherry reporter infection, fluorescence; Potency, µM (series often up to 36.5 µM), actives largely listed as inhibitors; 310,000 compounds, 0.63% hits; AID 720579; calls by dose curve; tested in A549 cells; note: nearly all actives have a fitted effect of over 35% in size
FMDV antiviral = blocks foot and mouth disease virus; FMDV antiviral cell-based qHTS; Potency, µM (titrated, usually from 57.9 µM), hits mostly inhibitors; 410,000 compounds, 1.2% hits; calls by dose curve; tested in HEK293T cells; note: read-out not given here; nearly all actives have a fitted effect of over 45% in size
HCMV antiviral = human cytomegalovirus inhibition. HFF cells, HCMV-luciferase reporter, 72 h; stronger effect = lower value. activity change, negative = inhibition, % at 57.5 µM. 410,000 compounds, 4.5% hits; in the data active = activity change below about -60%; inconclusive = no clear call, values can overlap the other calls; inactive = above about -39%
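Two-dose cell screen: HFF monolayers treated with compounds and infected with luciferase-expressing HCMV at 1 PFU/cell, 72 h at 37C, then lysed for luciferase measurement.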
VACV Venus inh = inhibitors of vaccinia virus (Venus reporter) | Potency, µM (top dose mostly 36.5 µM), hits mostly inhibitors | Vaccinia virus Venus reporter expression, fluorescence | 330,000 compounds, 0.46% hits; calls by dose curve; tested in A549 cells; note: nearly all actives have a fitted effect of over 30% in size
Marburg entry inh = blocks Marburg virus binding to or entry into cells | Marburg virus pseudotyped entry inhibition, cell reporter | Potency, µM (titrated, usually from 37.8 µM), hits mostly inhibitors | 300,000 compounds, 1.8% hits | AID 540276; calls by dose curve; tested in HEK293 cells
LASV entry inh = inhibitors of Lassa virus binding or cell entry; Lassa virus pseudotype entry inhibition, cell reporter; Potency, µM (highest dose often 37.9 µM), hits mostly inhibitors; 300,000 compounds, 1.2% hits; AID 540256; calls by dose curve; tested in HEK293 cells; note: nearly all actives have a fitted effect of over 50% in size
Each line names hits and unclear results; the compound was inactive in the other large screens; ! = a repeat was not active.

O=C(Cc1ccc(N2CCNC2=O)cc1)N1CCCC(Nc2ccc(F)c(F)c2)C1 (stereo not drawn)	VACV mCherry inh inconclusive, HCMV antiviral -61, Marburg entry inh inconclusive
CC(=O)N1c2ccc(S(=O)(=O)NCC3CCC(C(=O)Nc4cc(C)ccn4)CC3)cc2CC1C (stereo not drawn)	FMDV antiviral inconclusive, HCMV antiviral -91, VACV Venus inh inconclusive
O=[N+]([O-])c1cc(/C=N/NC(=S)Nc2ccccc2Cl)ccc1Cl	VACV mCherry inh inconclusive, VACV Venus inh inconclusive, Marburg entry inh 8.91µM, LASV entry inh inconclusive
CCc1ccc2nc(N3CCC(C(=O)NCCC(C)C)CC3)sc2c1	Marburg entry inh inconclusive, LASV entry inh inconclusive
CN(c1ccccc1)c1ccc(/C=C/[N+](=O)[O-])cc1	FMDV antiviral 15.8µM, HCMV antiviral -98.7, Marburg entry inh inconclusive, LASV entry inh inconclusive
C=CCn1c(=O)c2c(nc(Br)n2Cc2ccccc2Cl)n(C)c1=O	VACV mCherry inh inconclusive, FMDV antiviral inconclusive, HCMV antiviral -73, LASV entry inh inconclusive
CCc1sc(C(=O)Nc2cc(Cl)ccc2N2CCCCC2)cc1C	HCMV antiviral -62.8
C=CCc1cccc(/C=N/NC(=O)C(C)Nc2cccc(C)c2)c1O (stereo not drawn)	VACV mCherry inh inconclusive, HCMV antiviral -80, Marburg entry inh inconclusive, LASV entry inh 11µM
COc1ccc(CCC(=O)N/N=C/c2ccc3c(c2)OCO3)cc1	LASV entry inh 0.1µM
CCOC(=O)c1c(NC(=O)CN2CCN(C(=O)c3ccco3)CC2)sc(C)c1C	VACV mCherry inh inconclusive, VACV Venus inh inconclusive, Marburg entry inh inconclusive, LASV entry inh 11.2µM
COC(=O)C(Sc1ccc(Cl)cc1)C1SC(=S)N(Cc2ccccc2)C1=O (stereo not drawn)	FMDV antiviral 32µM (no result: Marburg entry inh, LASV entry inh)
CCN(CC)CCOC(=O)c1ccc(NC(=O)COc2cc(=O)n(CC)c3ccccc23)cc1	HCMV antiviral -100.7, Marburg entry inh inconclusive (no result: VACV mCherry inh, VACV Venus inh)
Cc1cccc(N2CCN(C(=O)C3CCCN(S(=O)(=O)c4ccc(Br)s4)C3)CC2)c1C (stereo not drawn)	FMDV antiviral inconclusive, HCMV antiviral -62, Marburg entry inh inconclusive, LASV entry inh inconclusive
CC(C)(C)c1cc(CCC(=O)NN)cc(C(C)(C)C)c1O	LASV entry inh inconclusive
COc1ccccc1NC(=O)c1cnc(SCC(=O)NCC2CCCO2)n(C)c1=O (stereo not drawn)	FMDV antiviral 25µM, Marburg entry inh inconclusive, LASV entry inh inconclusive
Cc1nc([N+](=O)[O-])c(Br)n1CC(=O)c1ccc(Cl)cc1	VACV Venus inh inconclusive, Marburg entry inh inconclusive, LASV entry inh inconclusive (no result: VACV mCherry inh)
Cc1ccccc1-n1c(SCC(=O)c2cc(C)n(C)c2C)nnc1-c1ccncc1	FMDV antiviral 35.5µM, Marburg entry inh inconclusive, LASV entry inh inconclusive (no result: VACV mCherry inh, VACV Venus inh)
CCc1c(C)sc(NC(=O)CN2CCN(C(=O)c3ccco3)CC2)c1C(=O)OC	FMDV antiviral inconclusive, Marburg entry inh inconclusive, LASV entry inh 3.55µM
Cc1ccc(S(=O)(=O)c2nc(Nc3ccccc3)sc2Cl)cc1	FMDV antiviral inconclusive, HCMV antiviral -74, Marburg entry inh inconclusive (no result: VACV mCherry inh, VACV Venus inh)
O=C1CN(S(=O)(=O)Cc2ccccc2)C[C@@H]2[C@H](c3ccc(Br)cc3)[C@@H](CO)N12	none (no result: VACV mCherry inh, FMDV antiviral, VACV Venus inh, Marburg entry inh, LASV entry inh)
O=C(c1ccccc1)C(CN1CCCC1)c1ccccc1 (stereo not drawn)	VACV mCherry inh inconclusive, FMDV antiviral 3.55µM, HCMV antiviral -102.9, VACV Venus inh 15.8µM, Marburg entry inh 7.08µM, LASV entry inh 7.94µM
O=C(Nc1ccc(NC(=S)NC(=O)C(c2ccccc2)c2ccccc2)cc1)c1ccccc1	VACV mCherry inh inconclusive, FMDV antiviral inconclusive, HCMV antiviral -66, VACV Venus inh inconclusive, Marburg entry inh inconclusive, LASV entry inh inconclusive
COc1ccc(CNc2nc3ccccc3n2CCN2CCOCC2)cc1	VACV Venus inh inconclusive
O=c1c2ccccc2nc(/C=C/c2ccc(O)cc2)n1CCc1ccccc1	VACV mCherry inh inconclusive, FMDV antiviral 35.5µM, HCMV antiviral inconclusive, Marburg entry inh inconclusive, LASV entry inh 9.2µM
Cc1ccc(O)c(NC(=O)CSc2n[nH]c(C)c2[N+](=O)[O-])c1	VACV mCherry inh 2.5µM, HCMV antiviral inconclusive, VACV Venus inh inconclusive, Marburg entry inh inconclusive
Cc1nonc1CC(=O)N1CCc2c([nH]c3ccccc23)C1c1ccccc1F (stereo not drawn)	Marburg entry inh inconclusive
CC1(C)OC(=O)C(=NNc2ccccc2)C(=O)O1	Marburg entry inh inconclusive
Cc1cc(-n2c(C)cc(C(=O)CSc3nc(N)cc(=O)[nH]3)c2C)no1	FMDV antiviral inconclusive, HCMV antiviral inconclusive (no result: Marburg entry inh, LASV entry inh)
COc1ccc(C(=O)/C=C/c2ccc(O)cc2)cc1	none (no result: Marburg entry inh, LASV entry inh)
Nc1nc(-c2ccc3c(c2)OCCO3)cs1	VACV Venus inh 7.08µM
CCCCN(C)CC(O)Cn1cc(/C=C/C(=O)c2ccc(C)cc2)c2ccccc21 (stereo not drawn)	VACV mCherry inh inconclusive, FMDV antiviral inconclusive, HCMV antiviral -97.7, VACV Venus inh inconclusive, Marburg entry inh inconclusive, LASV entry inh inconclusive
O=C(CCc1ccccc1)NCc1ccc(F)cc1	none
O=C(CNc1cccc(S(=O)(=O)N2CCOCC2)c1)Nc1ccc(C(F)(F)F)cc1	FMDV antiviral 32µM, Marburg entry inh inconclusive
Cc1ccc(C2CC(=O)N(Cc3ccccc3F)c3c2c(C)nn3-c2nc(C)cc(C)n2)cc1 (stereo not drawn)	none
CCCN(CCC)CC(O)Cn1cc(/C=C/C(=O)c2ccccc2)c2ccccc21 (stereo not drawn)	none (no result: VACV mCherry inh, VACV Venus inh, Marburg entry inh, LASV entry inh)
O=C(Cn1c(-c2cccs2)cc2cc(Cl)ccc21)NCc1ccccc1	FMDV antiviral inconclusive (no result: Marburg entry inh)
O=C(Nc1nc2ccccc2n1CCN1CCOCC1)c1ccccc1	none
CCc1cccc2c(C(=O)CN3C(=O)NC4(CCc5ccccc54)C3=O)c[nH]c12 (stereo not drawn)	VACV mCherry inh inconclusive, HCMV antiviral -69.4, VACV Venus inh inconclusive, Marburg entry inh inconclusive, LASV entry inh inconclusive
Clc1ccc(Nc2nnc(Cc3ccncc3)c3ccccc23)cc1	none (no result: VACV mCherry inh, FMDV antiviral, VACV Venus inh, Marburg entry inh, LASV entry inh)
COc1cccc(CN2CCc3ccc(NC(=O)CCc4ccc(C)cc4)cc3C2)c1O	FMDV antiviral inconclusive, HCMV antiviral -61 (no result: VACV mCherry inh, VACV Venus inh, Marburg entry inh, LASV entry inh)
Cc1cccc(C2C=C(c3ccc(C)c(C)c3)Nc3nnnn32)c1 (stereo not drawn)	none (no result: Marburg entry inh)
CC(C)CC(Nc1ncnc2scc(-c3ccccc3)c12)C(=O)O (stereo not drawn)	none (no result: VACV mCherry inh, VACV Venus inh, Marburg entry inh, LASV entry inh)
CC(=O)C1=C(O)C(=O)N(c2ccc(F)cc2)C1c1ccc(C)cc1 (stereo not drawn)	HCMV antiviral -69
COc1ccccc1Cn1ccn(Cc2ccc(C)cc2)c(=O)c1=O	none (no result: Marburg entry inh)
